HCV inh – qHTS Assay for Inhibitors of Hepatitis C Virus (HCV); Huh7.5.1 HCVcc-Cre infection, luciferase reporter, 44 h; Potency, µM (titrated, usually from 41.8 µM), actives largely listed as inhibitors; hit rate 3.4% among 340,000; AID 651820, 2012; active = well fitted inhibition curve with a large enough effect; inconclusive = small, poorly fitted or top-dose-only effect, or another doubt; inactive = no such curve, though single readings can be large or run the other way
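After 44 h co-culture of compound, cells and HCVcc-Cre (~0.5 moi), substrate is added for 15 min at room temperature and luciferase measured over 15 sec. Cells were seeded at 1,000/well and pre-cultured 4 h.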
Lassa entry inh – qHTS for Inhibitors of binding or entry into cells for Lassa Virus | Lassa virus pseudotype entry inhibition, cell reporter | Potency, µM (highest dose often 37.9 µM), actives largely listed as inhibitors | hit rate 1.2% among 300,000 | AID 540256, 2011; calls by dose curve; tested in HEK293 cells; also: nearly all actives have a fitted effect of over 50% in size
FMDV antiviral – High Throughput Screening for Foot and Mouth Disease Virus Antivirals. FMDV antiviral cell-based qHTS. Potency, µM (doses to about 57.9 µM), actives largely listed as inhibitors. hit rate 1.2% among 410,000. AID 1159524, 2015; calls by dose curve; tested in HEK293T cells; also: read-out not given here; nearly all actives have a fitted effect of over 45% in size
MARV entry inh – qHTS for inhibitors of binding or entry into cells for Marburg Virus | Marburg virus pseudotyped entry inhibition, cell reporter | Potency, µM (top dose mostly 37.8 µM), usual class: inhibitors | hit rate 1.8% among 300,000; calls by dose curve; tested in HEK293 cells
SARS PLP yeast – qHTS of Yeast-based Assay for SARS-CoV PLP; S. cerevisiae expressing SARS-CoV PLpro, growth rescue; hit rate 0.19% among 330,000; AID 485353, 2010; Potency, µM (highest dose often 32.9 µM), usual class: activators; calls by dose curve; also: nearly all actives have a fitted effect of over 55% in size
HCMV antiviral – qHTS Assay for inhibitors of the human cytomegalovirus (HCMV). activity change, negative = inhibition, % at 57.5 µM. HFF cells, HCMV-luciferase reporter, 72 h; active compounds read low. hit rate 4.5% among 410,000; in the data active = activity change below about -60%; inconclusive = no clear call, values can overlap the other calls; inactive = above about -39%
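HFF cells seeded 16 h at 37C, treated with compounds, infected with luciferase-reporter HCMV at MOI 1 PFU/cell; luciferase read at 72 h post infection, normalized to buffer-only and Salinomycin controls.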
Of the large screens only hits and unclear results are named; the others gave an inactive call; ! = not confirmed by another sample. Hits are enriched below; roughly 8% of the tested compounds scored in any of these assays.

C=CCOc1ccc2nnc(C)n2n1	none
COc1cccc(S(=O)(=O)NCc2ccc(C(=O)Nc3cccc(Cl)c3)cc2)c1	HCV inh 10µM, Lassa entry inh inconclusive, FMDV antiviral 25µM, MARV entry inh inconclusive
O=C1NC(=NCc2ccccc2)S/C1=C\c1ccccc1	HCMV antiviral -68
Cc1ccc(/C=C/c2nc3ccccc3[nH]2)cc1	Lassa entry inh 2.24µM, FMDV antiviral 8.91µM, HCMV antiviral -91.2 (no result: HCV inh, MARV entry inh, SARS PLP yeast)
NC(=O)c1cc(-c2ccccc2)sc1NC(=O)CN1CCCCC1	HCV inh 12.6µM, Lassa entry inh inconclusive, MARV entry inh 6.31µM
Cc1cccc(/C=N/NC(=O)c2c(-c3ccccc3)noc2C)c1O	HCV inh inconclusive, MARV entry inh inconclusive, SARS PLP yeast inconclusive, HCMV antiviral -113
COc1ccc(CCn2c(C3CCCCC3)nc3c(c(=O)c4ccccc4n3C)c2=O)cc1OC	HCV inh inconclusive, MARV entry inh inconclusive, HCMV antiviral inconclusive
COC(=O)C(c1ccc(OC)c(OC)c1)C1c2ccccc2C=C(C)N1C(=O)OC (centres undefined)	Lassa entry inh inconclusive (no result: HCV inh, FMDV antiviral, SARS PLP yeast, HCMV antiviral)
COc1ccc(-c2cc(C(F)(F)F)nc(NC3CCCC3)n2)cc1OC	HCV inh 2.2µM, Lassa entry inh inconclusive, MARV entry inh inconclusive
Cc1ccccc1CN1CCN2C(C(=O)NCC3CCOCC3)=COC2=NC1=O	none (no result: HCV inh, Lassa entry inh, FMDV antiviral, MARV entry inh, SARS PLP yeast)
O=C(NC1CCCCC1)c1ccc(S(=O)(=O)NCc2cccnc2)cc1	Lassa entry inh inconclusive, HCMV antiviral -61
O=C(c1cnn2c(C(F)(F)F)cc(-c3cccs3)nc12)N1CCN(C(c2ccccc2)c2ccccc2)CC1	HCV inh inconclusive, Lassa entry inh inconclusive, MARV entry inh 13µM
Cc1ccccc1-n1c(SCC(=O)N/N=C/C=C/c2ccccc2[N+](=O)[O-])nc2ccccc2c1=O	HCV inh inconclusive, Lassa entry inh inconclusive, MARV entry inh 7.1µM, HCMV antiviral inconclusive
Cc1cc(=O)oc2ccc(OCC(=O)N(Cc3ccc(F)cc3)Cc3ccco3)cc12	HCV inh 3.2µM, FMDV antiviral 20µM, MARV entry inh inconclusive
COc1ccccc1-c1cc(C(F)(F)F)n2ncc(C(=O)N3CCc4ccccc4C3)c2n1	HCV inh 11µM
COC(=O)[C@]12CCCCC=C1N(CCc1ccc(OC)c(OC)c1)C(=O)[C@H](CC(=O)N1CCOCC1)C2	none (no result: HCV inh, Lassa entry inh, MARV entry inh, SARS PLP yeast)
CN(CCc1ccccc1)C(=O)c1ccc(NC(=O)Cc2ccc(NC(=O)C3CCCN(C(=O)C4CCCC4)C3)cc2)cc1 (centres undefined)	HCV inh inconclusive, FMDV antiviral inconclusive, HCMV antiviral -68.1 (no result: Lassa entry inh, MARV entry inh, SARS PLP yeast)
Cc1cccc(NC(=O)COc2ccccc2C(=O)NC(C)c2ccccc2)c1 (centres undefined)	HCV inh 10µM, Lassa entry inh inconclusive, MARV entry inh inconclusive (no result: HCMV antiviral)
Cc1ccc(-c2cc3c(nn2)-c2ccccc2C3=O)cc1	FMDV antiviral 10µM (no result: Lassa entry inh, MARV entry inh)
O=C(C1CCN(S(=O)(=O)c2ccccc2F)CC1)N1CCc2ccccc21	HCMV antiviral -68 (no result: Lassa entry inh, MARV entry inh)
COc1cccc(C(=O)Nc2ccc(N3CCN(C(=O)c4cccs4)CC3)cc2)c1	HCV inh inconclusive, Lassa entry inh inconclusive, FMDV antiviral 32µM, MARV entry inh inconclusive
Cc1ccccc1CN1C(=O)C(O)(c2c[nH]c3ccccc23)c2cc(Cl)ccc21 (centres undefined)	Lassa entry inh inconclusive, MARV entry inh 8.9µM, HCMV antiviral -93 (no result: HCV inh, SARS PLP yeast)
CCSC1=C(C#N)C(c2ccc(Cl)cc2)C2=C(CCCC2=O)N1 (centres undefined)	HCV inh 25µM, MARV entry inh inconclusive
CC(Oc1ccc(F)cc1)C(=O)Oc1ccc(N(C)S(=O)(=O)c2ccccc2)cc1 (centres undefined)	none
CC(=O)Nc1cccc(-c2ccnc3c2CC(C)(C(=O)Nc2ccc4c(c2)OCO4)O3)c1 (centres undefined)	HCMV antiviral -79 (no result: HCV inh, Lassa entry inh, MARV entry inh, SARS PLP yeast)
CC(C)Sc1nc2c(c(=O)[nH]c(=O)n2C)n1CC(O)COc1ccccc1 (centres undefined)	Lassa entry inh inconclusive, HCMV antiviral inconclusive
CN1CCN(C2Cc3cc(Cl)ccc3Sc3cc(F)ccc32)CC1 (centres undefined)	HCV inh inconclusive, Lassa entry inh inconclusive, FMDV antiviral inconclusive, MARV entry inh inconclusive, HCMV antiviral -78 (no result: SARS PLP yeast)
CCS(=O)(=O)N1CCC(n2c(C(F)(F)F)nc3cccnc32)CC1	none (no result: HCV inh, MARV entry inh, SARS PLP yeast)
COc1cccc(CNC(=O)c2ccc3c(c2)sc2nc(-c4ccccc4)cn23)c1OC	none (no result: HCV inh, MARV entry inh, SARS PLP yeast, HCMV antiviral)
COc1ccc(-n2nc(C(=O)Nc3ccc4c(c3)OCO4)c3c4ccccc4n(C)c3c2=O)cc1	none
COc1ccc(-n2c(-c3ccc(C)cc3)cc3c2CC(C)(C)CC3=O)cc1Cl	FMDV antiviral inconclusive (no result: HCV inh, SARS PLP yeast)
CCCNC(=O)c1c2c(nc3ccccc13)C(=O)N(C1CCCCC1)C2	none (no result: HCV inh, MARV entry inh, SARS PLP yeast)
O=S(=O)(c1ccccc1C(F)(F)F)N1CCN(c2ncnc3sccc23)CC1	HCV inh inconclusive, Lassa entry inh inconclusive, FMDV antiviral inconclusive, MARV entry inh inconclusive, HCMV antiviral inconclusive
O=C(Nc1ccccc1)c1ccc(S(=O)(=O)Nc2cccc(O)c2)cc1	HCV inh inconclusive (no result: Lassa entry inh, MARV entry inh)
Cc1cc(C(C)(C)C)oc1C(=O)N(CC(=O)NC1CCCC1)c1cccc(C(F)(F)F)c1	HCV inh inconclusive, Lassa entry inh inconclusive, MARV entry inh 23.1µM (no result: FMDV antiviral, HCMV antiviral)
COc1ccc(CNC(C)C23CC4CC(CC(C4)C2)C3)c(OC)c1OC (centres undefined)	HCV inh inconclusive, HCMV antiviral -61 (no result: Lassa entry inh, MARV entry inh)
Cc1cccc(CNc2nc3cnc(-c4cccc(F)c4)cc3n2C)c1	none (no result: HCV inh, Lassa entry inh, FMDV antiviral, MARV entry inh, SARS PLP yeast)
COCCNCCCOc1ccc(Cl)cc1Br	none (no result: Lassa entry inh, MARV entry inh)
O=C(NC1CCCC1)c1ccc(Cl)c(S(=O)(=O)N2CCCCC2)c1	HCV inh 35µM
CCSc1nc2c(c(=O)[nH]c(=O)n2C)n1CC(O)COc1ccccc1C (centres undefined)	HCV inh inconclusive, FMDV antiviral 20µM, MARV entry inh inconclusive
Cc1cc(C)cc(COc2ccc3c(C)c(CC(=O)O)c(=O)oc3c2C)c1	none
COc1ccccc1N1CCN(C(=O)c2cnc(N3CCOCC3)c3ccccc23)CC1	Lassa entry inh inconclusive (no result: HCV inh, MARV entry inh, SARS PLP yeast)
Cc1cccc(N(C)S(=O)(=O)c2ccc(-c3cc(C)no3)s2)c1	Lassa entry inh inconclusive, HCMV antiviral -73.8! (no result: MARV entry inh)

Source: PubChem BioAssay (National Center for Advancing Translational Sciences (NCATS))
